Screens deposited in PubChem BioAssay by National Center for Advancing Translational Sciences (NCATS).
The entries come from a sample that favours hits as a whole.
N370S GC mod = inhibitors or activators of N370S glucocerebrosidase for Gaucher disease. P04062. N370S GC spleen homogenate, 4MU-glucoside fluorescence. Potency, µM (highest dose often 59.4 µM), hits mostly inhibitors. 330,000 tested, 0.092% active
Integrin act MD = integrin-mediated muscular dystrophy alleviation activation | alpha7betagal myoblasts, beta-gal FDG fluorescence, 48 h | Potency, µM (titrated, usually from 38.3 µM), actives largely listed as activators | 350,000 tested, 0.064% active; note: nearly all actives have a fitted effect of over 60% in size
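alpha7betagal+/- myoblasts (passage 13, 250/well) treated 48 h at 37C with compounds at 1:260 dilution of DMSO stock. Lysed, then beta-galactosidase activity read as FDG fluorescence (ex 480/em 540) after 30 min, with pre-read for autofluorescence.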
ClpP mod = qHTS Assay for Activators of ClpP. AID 651965, 2013. purified B. subtilis ClpP, FRET peptide cleavage, 20 min. Potency, µM (series often up to 57.5 µM). 340,000 tested, 1.9% active. ATP-dependent Clp protease proteolytic subunit (Bacillus subtilis (strain 168)), P80244; active = well fitted falling curve with a large enough effect; inconclusive = small, poorly fitted or top-dose-only effect; inactive = no such curve, though single readings can be large or run the other way; note: the source files actives as falling curves though it sought activators and does not explain the sign; nearly all actives have a fitted effect of over 65% in size
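ClpP 10 microg/mL final, pH 8 Tris/KCl buffer with BSA, glycerol, Tween-20; compound pinned in; FRET-FV substrate; RT 20 min; Ex320/Em430; ΔFRET vs ADEP 5.8 microM, DMSO, no enzyme.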
Anesthetic bind = candidate novel general anesthetic via apoferritin binding; Potency, µM (highest dose often 77.5 µM), hits mostly inhibitors; P02791; 350,000 tested, 0.074% active; AID 485281; apoferritin/1-aminoanthracene competitive binding, fluorescence; note: nearly all actives have a fitted effect of over 20% in size
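In PBS, apoferritin at 10 uM is loaded with 1-AMA from a 50% saturated solution. After 10 min of compound exposure at ambient temperature, reduced 535 nm fluorescence indicates probe displacement.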
Glioma ERSR ind = inducers of ER stress response in human glioma cells; U87-MG GRP78 promoter luciferase reporter, 16 h; Potency, µM, actives largely listed as activators; 420,000 tested, 0.02% active; note: series mostly up to about 76 µM; nearly all actives have a fitted effect of over 35% in size
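Stably transfected U87-MG glioma cells carrying a GRP78-based luciferase sensor; 16 h compound incubation. Luminescence end-point read 10 min after Bright-Glo addition at room temperature.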
CBFb RUNX1 block = CBF-beta/RUNX1 interaction disruption. Q01196+Q13951. AlphaScreen CBFb-His/RUNX1-biotin binding, biochemical. Potency, µM (series often up to 59.8 µM), usual class: inhibitors. 230,000 tested, under 10 active. AID 1477
Target sequence (Q01196 whole entry, looked up): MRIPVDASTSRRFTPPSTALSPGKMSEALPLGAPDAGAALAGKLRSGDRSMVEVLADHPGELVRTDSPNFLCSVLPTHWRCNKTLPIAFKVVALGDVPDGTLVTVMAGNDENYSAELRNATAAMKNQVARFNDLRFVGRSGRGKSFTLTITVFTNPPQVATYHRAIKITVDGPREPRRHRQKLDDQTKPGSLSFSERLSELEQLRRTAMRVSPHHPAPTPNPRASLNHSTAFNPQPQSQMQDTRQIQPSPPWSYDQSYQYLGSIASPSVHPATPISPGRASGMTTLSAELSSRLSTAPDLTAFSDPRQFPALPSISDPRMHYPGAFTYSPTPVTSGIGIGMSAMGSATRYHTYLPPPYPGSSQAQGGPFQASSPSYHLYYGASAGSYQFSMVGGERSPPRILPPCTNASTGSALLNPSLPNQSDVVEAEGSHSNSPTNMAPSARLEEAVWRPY
Target sequence (Q13951 whole entry, looked up): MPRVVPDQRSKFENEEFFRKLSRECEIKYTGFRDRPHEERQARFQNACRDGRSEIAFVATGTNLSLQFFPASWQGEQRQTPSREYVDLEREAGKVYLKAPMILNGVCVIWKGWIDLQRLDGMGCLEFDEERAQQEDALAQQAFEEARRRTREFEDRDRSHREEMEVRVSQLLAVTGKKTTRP
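Proteins preincubated together for 20 min at RT before compound addition; 15 min later, nickel and streptavidin beads were added and left 90 min prior to AlphaScreen measurement.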
Hits are given with their value; – = inactive; ? = inconclusive; · = no result given. Unless noted, calls come from the whole dose curve; as a rule, active = well fitted curve in the direction sought with a large enough effect; inconclusive = small, poorly fitted or top-dose-only effect, or another doubt; inactive = no such curve, though single readings can be large; an effect the other way counts as inactive or inconclusive.

SMILES	N370S GC mod	Integrin act MD	ClpP mod	Anesthetic bind	Glioma ERSR ind	CBFb RUNX1 block
COc1cc(C2C(C(=O)c3ccc(C)o3)=C(O)C(=O)N2CCCn2ccnc2)cc(OC)c1OC (stereo not drawn)	–	–	25µM	–	–	·
C=CCn1c(CCC(=O)O)ccc1-c1ccccc1	–	–	28µM	–	–	–
CCCNC(=O)CC(NS(=O)(=O)c1ccc(NC(C)=O)cc1)C(C)C (stereo not drawn)	–	–	–	–	–	–
CCOC(=O)c1nn(-c2ccccc2)c(=O)c2c(N)scc12	–	–	–	–	–	–
Cn1c(SCC(=O)NCc2ccco2)nnc1-c1ccc(NC(=O)c2ccccc2)cc1	·	·	–	·	–	·
CC1CCCN(C(=O)COC(=O)Cc2c[nH]c3ccccc23)C1 (stereo not drawn)	·	–	–	·	–	·
C=C(Cl)COc1cc(C)cc2oc(=O)cc(CC)c12	–	–	32µM	–	–	–
CNC(=O)NC(=O)COC(=O)c1n[nH]c2ccccc12	–	–	·	–	–	–
C1=Nc2ccccc2/C1=C/c1c[nH]c2ccccc12	·	·	–	·	–	·
O=C(NCc1cccc(Cl)c1)c1cc2c(s1)-c1ccccc1SC2	·	·	?	–	·	·
CCOc1ccc(CN2CCOc3ccc(C(O)c4cccnc4)cc3C2)cc1 (stereo not drawn)	·	·	·	·	–	·
COc1cc(OC)c(-c2nnc(-c3ccc(OC)c(OC)c3OC)o2)cc1OC	–	–	28.2µM	–	–	–
O=C(NCC1Cc2cc(F)cc(-c3cccnc3)c2O1)c1cnn(-c2ccccc2)c1 (stereo not drawn)	·	·	·	·	–	·
O=C(NC(NC(=S)Nc1ccccc1C(=O)O)C(Cl)(Cl)Cl)c1ccco1 (stereo not drawn)	–	–	28µM	–	–	–
O=c1[nH]ncc(N2CCN(C(c3ccccc3)c3ccccc3)CC2)c1Cl	–	–	28µM	–	–	–
Cc1cc([N+](=O)[O-])ccc1NCc1ccccc1	–	–	–	11µM	–	–
Cn1c(-c2cccc(OCc3ccccc3)c2)nc2c1c(=O)[nH]c(=O)n2Cc1ccccc1	–	–	–	–	–	–
O=c1[nH]c2cc([N+](=O)[O-])c([N+](=O)[O-])cc2[nH]c1=O	8.9µM	?	–	–	–	–
COC(=O)c1ccc(NC(=O)c2nc(S(=O)(=O)Cc3ccccc3F)ncc2Cl)cc1	·	·	–	·	–	·
COc1ccccc1C1CN(CCNC(=O)c2ccccc2Cl)Cc2ccccc2O1 (stereo not drawn)	·	·	·	·	–	·
O=C1C=CC2=C3c4cc(O)c(O)cc4C[C@@]3(O)COC2=C1	–	·	·	·	·	·
COc1ccc(S(=O)(=O)N2CCCCC2)cc1NC(=O)c1ccco1	–	–	15.8µM	–	–	·
COC(=O)c1cc(=O)nc2sc(-c3cccs3)nn12	–	–	–	–	–	–
CC(=O)N1CCN(/[N+]([O-])=N/Oc2ccc([N+](=O)[O-])cc2[N+](=O)[O-])CC1	·	·	·	·	–	·
Cc1cc2c(c(N)n1)c(=O)oc1ccccc12	–	–	40µM	–	–	–
SMILES	N370S GC mod	Integrin act MD	ClpP mod	Anesthetic bind	Glioma ERSR ind	CBFb RUNX1 block
O=C(CN(Cc1ccccc1)S(=O)(=O)c1ccc(Cl)cc1)NCC1CCCO1 (stereo not drawn)	–	–	·	–	–	·
CSc1nc2ncc3c(n2n1)CC1c2ccccc2CCN1C3=O (stereo not drawn)	?	–	28.2µM	–	–	–
Cc1cc2nc(C)c(Cc3ccccc3)c(=O)n2[nH]1	–	–	14µM	–	–	–
COc1cc(/C=N/N=C(N)N)ccc1OCc1ccc(Cl)cc1	7.94µM	–	–	?	–	–
O=C(CCc1c[nH]c2ccccc12)N1CCC(n2c(C3CCCO3)nc3cc(C(F)(F)F)ccc32)CC1 (stereo not drawn)	·	·	·	·	–	·
CCOC(=O)c1c(-c2ccccc2)[nH]c2ccc(O)cc12	–	–	32µM	–	–	–
CCCCn1c(N)c(N(CC(C)C)C(=O)CSCc2c(C)noc2C)c(=O)[nH]c1=O	–	–	28.2µM	·	–	·
COc1cc(=O)n2c(c1C(=O)NC(C)c1ccco1)CCN(C(=O)c1cc(C)cc(C)c1)CC2 (stereo not drawn)	·	·	·	·	–	·
Cc1cc[n+](-c2nc3ccccc3nc2[N-]S(=O)(=O)c2cccs2)cc1C	–	–	8.91µM	–	–	–
Cc1cc(-c2ccnc(-n3ncc(C(=O)NCC4COCCO4)c3C)n2)c(C)s1 (stereo not drawn)	·	·	·	·	–	·
O=C(CN(c1ccc(Cl)c(C(F)(F)F)c1)S(=O)(=O)c1ccccc1)N/N=C/c1cccc2c1OCCO2	–	–	22µM	?	–	–
COc1cc2cc(C(c3nnnn3C(C)(C)C)N3CCC(C)CC3)c(=O)[nH]c2cc1OC (stereo not drawn)	–	–	13µM	–	–	–
O=C(c1nc2ccccn2c1CN1CCCC(O)C1)N1CCN(C2CCCCC2)CC1 (stereo not drawn)	–	–	–	–	–	·
Cc1ccc(C(=O)N2CCOc3ccc(CN4CCN(Cc5ccccn5)CC4)cc3C2)cc1	·	·	·	·	–	·
COC(=O)c1cc(-c2c(C)oc3cc(OC)ccc3c2=O)c(C)o1	–	–	–	–	–	–
CN(C)CCCNc1cc(N2CCN(C)CC2)ncn1	·	·	–	·	–	·
COc1ccc(CN2CCCC(n3cc(C(=O)N4CCCCC4)nn3)C2)c(OC)c1OC (stereo not drawn)	·	·	·	·	–	·
CC(C)C(=O)Nc1ccc(/C=C2\C=Cc3ccccc32)cc1	·	·	–	·	–	·
C#CCOCCOCCOCCNc1nc(N2CCN(C(=O)CCCCCCCCCCNC(=O)[C@H]([C@@H](C)CC)n3cc(CCCCN=C(N)N)nn3)CC2)nc(N2CCN(C(=O)CCCCCCCCCCNC(=O)[C@H](CCCCN)n3cc(C)nn3)CC2)n1	16µM	–	–	·	–	·
CCC(C(=O)NCc1ccco1)N(C(=O)CNS(=O)(=O)c1ccc(C)cc1)c1ccccc1OC (stereo not drawn)	–	–	32µM	–	–	–
CC1Sc2ccc(S(=O)(=O)CCC(=O)Nc3cc(F)ccc3F)cc2NC1=O (stereo not drawn)	10µM	–	–	–	–	·
Cc1c(C(=O)NCC(C)C)sc2ncnc(NCC3CCCO3)c12 (stereo not drawn)	·	·	·	·	–	·
O=c1oc2ccc(Br)cc2cc1-c1nc(-c2ccccc2)no1	·	·	–	–	–	·
COc1ccccc1-c1cnn2c(NCCc3ccccc3)cc(C)nc12	–	–	·	–	?	·
Oc1cc(-c2cccs2)cc2c1OCCN(Cc1cn[nH]c1-c1ccc(Cl)cc1)C2	·	·	·	·	–	·
COC(=O)c1cc2c(ccn2-c2ccc(F)cc2)n1CC(C)C	–	–	28µM	–	–	–
Cc1ccc(-n2nc(C)c3c(C(F)(F)F)cc(-c4cccnc4)nc32)cc1C	·	·	–	–	–	·
O=S(=O)(Nc1ccc2ccccc2c1)c1ccccc1	–	–	14.1µM	?	–	–
